Data from PubChem BioAssay (NCATS).
Values joined by “and” are separate entries in the source; they are usually repeats but may differ in a detail not shown here. Equal entries are not always repeated. Records with an inconclusive call do not appear. Active and inactive are the calls of the source. Unless noted, calls come from the whole dose curve; as a rule, active = well fitted curve in the direction sought with a large enough effect; inconclusive = small, poorly fitted or top-dose-only effect, or another doubt; inactive = no such curve, though single readings can be large; an effect the other way counts as inactive or inconclusive.

Assays:
[1] = AP1 Signaling Pathway (AID 357; active = well fitted curve in either direction with a large enough effect, not every such curve was filed as active;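 note: ME-180 reporter cells stimulated with EGF at its EC50 level; % is set by controls: 0 for no effect and ±100 for the full control effect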); details: ME-180 AP-1-bla reporter, EGF-induced, beta-lactamase ratio, 5 h
Method in brief: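 Modulation of EGF-driven AP-1 transcription was assessed with a beta-lactamase reporter in ME-180 cells. Compound and EC50 EGF were co-incubated 5 hours at 37 °C before 2.5-hour CCF4 loading at room temperature and dual-emission reading.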

[2] = biological target: Cytochrome P450 1A2 (Homo sapiens) (UniProt P05177); experiment: p450-cyp1a2 (AID 410; calls by dose curve; note: potency is the fitted concentration of half-maximal effect); details: recombinant CYP1A2, luciferin-ME demethylation, luminescence; series mostly up to 57 µM
Method in brief: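 20nM CYP1A2 with 100uM Luciferin-ME (at Km) in 100mM KPO4; compound preincubated 10 min, NADPH regeneration added, 60 min at room temperature. Luciferin quantified by luminescence after detection reagent; normalized to 57 uM furafylline.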

[3] = Stat Signaling Pathway (AID 446; active = well fitted curve in either direction with a large enough effect, not every such curve was filed as active;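 note: ME-180 cervical cancer cells given 40 pM IL-6 alongside compound; SIE-controlled beta-lactamase reporter measured as 460/530 nm FRET emission ratio; % is set by controls: 0 for no effect and ±100 for the full control effect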); details: ME-180 (cervical carcinoma) SIE beta-lactamase reporter, IL-6 stimulated, 5 h
Method in brief: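 IL-6/STAT signaling read in ME-180 cells via an SIE beta-lactamase reporter. Stimulus was 40 pM IL-6 (its AC50) for 5 hrs, so both activation and inhibition register.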

[4] = biological target: Glucocorticoid receptor (Homo sapiens) (UniProt P04150); experiment: GR-GFP Redistribution (AID 450;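 active = compounds whose dose series gives a full or clear partial fitted curve of increased nuclear translocation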; note: potency is the fitted concentration of half-maximal effect); details: U2OS GR-GFP nuclear translocation, laser cytometry, 2 h
[5] = biological target: Glucocorticoid receptor (Homo sapiens) (UniProt P04150); experiment: GR-EFC Redistribution (AID 451; calls by dose curve; note: potency is the fitted concentration of half-maximal effect); details: CHO-K1 GR-EFC translocation, beta-gal luminescence, 2 h
Method in brief: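 CHO-K1 cells expressing nuclear EA and GR-ED fragments of b-gal; compounds titrated up to 46 uM final, 2 h at 37 C. GR nuclear translocation read as complemented b-gal luminescence after 1 h RT detection.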

[6] = biological target: Mitogen-activated protein kinase 10 (Mus musculus) (UniProt Q61831); experiment: JNK3 AlphaScreen Assay (AID 530; active = well fitted curve in either direction with a large enough effect, not every such curve was filed as active;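 note: kinase came from lysate of stimulated human HepG2 cells; signal reports phosphorylation of biotinylated GST-cJun 1-79 at Ser73 with 10 µM ATP; % is set by controls: 0 for no effect and ±100 for the full control effect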); details: JNK3 lysate, c-Jun phosphorylation; series mostly up to 57.1 µM
Method in brief: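 Pre-activated (IL-1β/TNFα) JNK3 in HepG2 lysates phosphorylates biotin-GST-cJun(1-79), 10 uM ATP; anti-phospho-cJun(Ser73) AlphaScreen read at room temperature, pH 7.6 Tris buffer. Compounds pre-incubated 15 min as titrations.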

[7] = biological target: 3',5'-cyclic-AMP phosphodiesterase 4B (Homo sapiens) (UniProt Q07343); experiment: qHTS Assay for Inhibitors of PDE-IV (AID 607; active = well fitted activation curve with a large enough effect in the main read-out, with a control signal flat, not every such curve was filed as active; note: % of control where 0% means no effect); details: HEK293 ACTOne CNG channel cells, membrane potential fluorescence; series mostly up to 22.9 µM
Method in brief: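 Live HEK293 cells with a modified cyclic nucleotide-gated (CNG) channel report intracellular cAMP via membrane-potential dye fluorescence (ex 535/em 590 nm). Endogenous PDE-IV was targeted. Compounds were tested at up to 22.9 uM final; RO 20-1724 100 uM served as control.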

[8] = biological target: Guanine nucleotide-binding protein G(i) subunit alpha-1 (Homo sapiens) (UniProt P63096); experiment: qHTS Assay for Inhibitors of RGS12 GoLoco Motif Activity (Green Fluorophore) (AID 879); details: Galphai1/FITC-RGS12 GoLoco peptide, fluorescence polarization; series mostly up to 57.1 µM;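 note: 0% = labeled peptide with Gαi1 and full inhibition = labeled peptide alone without protein; negative values mean loss of peptide binding seen as reduced polarization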
Method in brief: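 Fluorescence polarization assay: 50 nM Gαi1 with 10 nM FITC-labeled RGS12 GoLoco peptide in 10 mM Tris pH 7.5, 150 mM NaCl, 0.1 mM GDP, 0.05% NP40, 10 min at room temperature with compound.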

[9] = biological target: Cytochrome P450 3A4 (Homo sapiens) (UniProt P08684); experiment: qHTS Assay for Inhibitors and Substrates of Cytochrome P450 3A4 (AID 884); details: recombinant CYP3A4, Luciferin-PPXE luminescence; series mostly up to 57.1 µM; note: nearly all actives have a fitted effect of over 50% in size; note: potency is the fitted concentration of half-maximal effect
Method in brief: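 20 nM human CYP3A4 with 25 uM Luciferin-PPXE (at KM) in 200 mM KPO4, preincubated 10 min with compound; NADPH regeneration started a 60 min RT reaction. Luciferin detected by luminescence, normalized to 57 uM ketoconazole as full inhibition.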

[10] = biological target: Cytochrome P450 2C19 (Homo sapiens) (UniProt P33261); experiment: qHTS Assay for Inhibitors and Substrates of Cytochrome P450 2C19 (AID 899); details: recombinant CYP2C19, luciferin-H EGE luminescence; series mostly up to 57.1 µM; note: % is set by controls: 0 for no effect and ±100 for the full control effect; nearly all actives have a fitted effect of over 60% in size
Method in brief: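 Luminescent read-out of luciferin formed from Luciferin-H EGE (10uM, equal to KM). Enzyme 5nM in 50mM KPO4; compound added, 10 min at 37C, then NADPH regenerating system for 60 min at 37C. Full inhibition defined by 57uM ketoconazole.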

[11] = biological target: Pyruvate kinase (Leishmania mexicana) (UniProt Q27686); experiment: qHTS Validation Assay for Inhibitors of Leishmania Mexicana Pyruvate Kinase (AID 945);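 note: 0% = DMSO only neutral control wells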; details: purified L. mexicana pyruvate kinase, enzyme activity, E451W mutant enzyme; series mostly up to 57.5 µM
Method in brief: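 Pyruvate kinase activity of E451W LmPYK (0.2 nM) was followed as ATP output after 1 h at room temperature with 0.5 mM PEP and 0.1 mM ADP, detected by PKLight luminescence.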

[12] = biological target: Pyruvate kinase PKM (Homo sapiens) (UniProt P14618); experiment: qHTS Assay for Activators of Human Muscle Pyruvate Kinase (AID 954; active = well fitted curve in the direction sought with a large enough effect, not every such curve was filed as active;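 note: 0% = uninhibited enzyme and -100% = no enzyme or full thiadiazolimine inhibition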); details: purified human muscle pyruvate kinase, luciferase-coupled luminescence, 1 h; series mostly up to 57.5 µM
Method in brief: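 Enzyme was run at intermediate activity so both inhibitors and activators could be detected. ATP formed from ADP and PEP by 0.1 nM human PKM2 during a 1 h room-temperature incubation was quantified by coupled luciferase luminescence.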

[13] = biological target: Alpha-galactosidase A (Homo sapiens) (UniProt P06280); experiment: Counterscreen for Glucocerebrosidase Inhibitors: qHTS Assay for Human alpha-Galactosidase at pH 4.5 (AID 992); details: purified enzyme, fluorogenic substrate; series mostly up to 76.9 µM; note: 0% is about no effect
Method in brief: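 Read-out is 4-methylumbelliferone fluorescence (365 nm excitation, 440 nm emission) after a pH 10 NaOH/glycine stop. Reactions held 2 nM enzyme and 80 uM substrate at pH 4.5 for 20 min at room temperature.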

[14] = biological target: alpha-glucosidase (Oryza sativa, rice) (UniProt Q653V4); experiment: Counterscreen for Glucocerebrosidase Inhibitors: qHTS Assay for Rice alpha-Glucosidase at pH 5.0 (AID 997); details: rice alpha-glucosidase enzyme activity; series mostly up to 76.9 µM;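 note: 0% = full activity with enzyme and -100% = basal without enzyme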
Method in brief: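 Rice alpha-glucosidase (4 nM final) with 400 uM 4-methylumbelliferyl-alpha-D-glucopyranoside in citrate buffer pH 5.0, 20 min at room temperature, stopped at pH 10; fluorescence 365/440 nm, compounds 0.7 nM–77 uM, AC50 from Hill fits.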

[15] = qHTS Assay for Lipid Storage Modulators (AID 1519; calls by dose curve); details: Drosophila S3 cells, BODIPY lipid droplet/cell ratio, laser cytometry, cells loaded with oleic acid
Method in brief: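 Cells seeded at 5,000 per well were treated with compounds over a concentration series and loaded with oleic acid (400 uM, as added). Lipid droplet fluorescence (488 nm excitation, 500-530 nm channel) was read by laser-scanning cytometry and normalized to 20 uM Triacsin C.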

[16] = system: Zika virus NS2B-NS3 protease; experiment: Primary screen GU AMC qHTS for Zika virus inhibitors (AID 1347154); details: Zika NS2B-NS3 unlinked protease, AMC fluorogenic substrate; series mostly up to 54.1 µM;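 note: 0% = no-inhibitor control and -100% = no-enzyme control; nearly all actives have a fitted effect of over 70% in size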
Method in brief: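 Unlinked Zika NS2B hydrophilic domain–NS3 protease complex at 25 nM in 10 mM Tris-HCl pH 8.0, 0.01% Tween 20, with an AMC peptide substrate. Fluorescence change (340/450 nm) over 15 min at room temperature, normalized to controls, fitted to 4-parameter Hill.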

[17] = Confirmation and Secondary Assay for Modulators of Hemoglobin Beta Chain Splicing at IVS2 654 locus (AID 910); details: HeLa EGFP-654 splicing reporter, GFP fluorescence, 48 h; series mostly up to 46.1 µM;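 note: HeLa cells stably carrying EGFP split by mutant beta-globin IVS2-654 intron; % of control where 0% means no effect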
Method in brief: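 HeLa cells stably expressing EGFP interrupted by β-globin IVS2-654 intron, seeded overnight in Opti-MEM/2% FCS, then treated 2 days at 37 °C. Restored splicing read as total peak GFP intensity per well by laser scanning cytometry (488 nm excitation, 500–520 nm emission); 500 nM antisense PNA as control.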

[18] = Confirmation and Secondary Assay for Modulators of Hemoglobin Beta Chain Splicing at IVS2 705 locus (AID 930); details: HeLa EGFP-705 splicing reporter, GFP fluorescence, 48 h; series mostly up to 46.1 µM;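 note: HeLa cells stably expressing the EGFP-705 splicing reporter; GFP fluorescence per well restored by corrected splicing of the IVS2-705 intron in EGFP; % of control where 0% means no effect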
Method in brief: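 Assay measures total GFP intensity per well in HeLa EGFP-705 cells after 2 days with compound; mis-splicing normally truncates EGFP, so fluorescence indicates corrected splicing.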

[19] = biological target: Ubiquitin carboxyl-terminal hydrolase 1 (Homo sapiens) (UniProt O94782); experiment: Inhibitors of USP1/UAF1: Pilot qHTS (AID 504865); details: purified USP1/UAF1, Ub-rhodamine cleavage fluorescence; series mostly up to 114 µM;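 note: rhodamine fluorescence freed from ubiquitin-rhodamine substrate followed over time; top concentration of the series differs between compounds; % is set by controls: 0 for no effect and ±100 for the full control effect; nearly all actives have a fitted effect of over 35% in size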
Method in brief: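 USP1/UAF1 complex at 1 nM preincubated 15 min at room temperature with compound, then Ub-Rho substrate added at 150 nM final. Fluorescence (480/540 nm) read kinetically in 50 mM HEPES pH 7.8, 0.5 mM EDTA, 1 mM TCEP, 0.1 mg/ml BSA, 0.01% Tween-20.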

[20] = Primary qHTS for small molecule stabilizers of the endoplasmic reticulum resident proteome: Secreted ER Calcium Modulated Protein (SERCaMP) assay (AID 1508630); details: SH-SY5Y GLuc-SERCaMP (Gaussia luciferase released on ER calcium loss) secretion, thapsigargin, luminescence; series mostly up to 38.4 µM; note: % is set by controls: 0 for no effect and ±100 for the full control effect
Method in brief: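 GLuc-SERCaMP-expressing SH-SY5Y cells, pretreated 16 h with compound, are challenged with thapsigargin to empty ER calcium stores; after 4 h, coelenterazine is added directly to the medium and luminescence is imaged.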

[21] = biological target: DNA dC->dU-editing enzyme APOBEC-3G (Homo sapiens) (UniProt Q9HC16); experiment: qHTS for inhibitors of Vif-A3G interactions: Validation (AID 588379); details: Vif-A3G protein interaction assay; series mostly up to 46.1 µM; note: 0% is about no effect
Method in brief: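 HeLa cells stably expressing Vif and A3G-eYFP, 700 cells/well, incubated overnight at 37 deg C, then exposed to compound overnight at 37 deg C. Inhibition of Vif-mediated degradation read as increased yellow fluorescence (Ex 488/Em 500-530) by laser-scanning cytometry.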

[22] = biological target: Cytochrome P450 3A4 (Homo sapiens) (UniProt P08684); experiment: qHTS Assay for Activators of Cytochrome P450 3A4 (AID 885); details: recombinant CYP3A4, Luciferin-PPXE luminescence, 60 min; series mostly up to 57.1 µM; note: nearly all actives have a fitted effect of over 65% in size
Method in brief: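 Quantitative HTS format: compounds preincubated with 20nM human CYP3A4 and Luciferin-PPXE substrate at KM, reaction started by NADPH regeneration, stopped after 60 min, luciferase luminescence read 20 min later.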

[23] = qHTS profiling of the MIPE4 collection as inhibitors of Plasmodium falciparum (DD2) proliferation (AID 743345; call rule not given here); details: P. falciparum Dd2 in erythrocytes, SYBR Green DNA, 72 h; at 28.5 µM (top of the series)
Method in brief: (§1)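 Erythrocytes infected with P. falciparum (0.3% parasitemia, 2.5% hematocrit) incubated with compounds 72 h at 37 C, 5% CO2. Lysis with saponin/Triton buffer containing SYBR Green I, overnight at room temperature in the dark; DNA fluorescence (485/535 nm) normalised to 0.29 uM artemisinin and DMSO.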

[24] = qHTS profiling of the MIPE4 collection as inhibitors of Plasmodium falciparum (HB3) proliferation (AID 743347; call rule not given here;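 note: plate controls were DMSO vehicle wells for no effect and artemisinin wells for full effect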); details: P. falciparum HB3 in erythrocytes, SYBR Green DNA, 72 h; at 28.5 µM (top of the series)
Method in brief: as §1

Sequence of 3',5'-cyclic-AMP phosphodiesterase 4B (Homo sapiens) (Q07343 whole entry, looked up): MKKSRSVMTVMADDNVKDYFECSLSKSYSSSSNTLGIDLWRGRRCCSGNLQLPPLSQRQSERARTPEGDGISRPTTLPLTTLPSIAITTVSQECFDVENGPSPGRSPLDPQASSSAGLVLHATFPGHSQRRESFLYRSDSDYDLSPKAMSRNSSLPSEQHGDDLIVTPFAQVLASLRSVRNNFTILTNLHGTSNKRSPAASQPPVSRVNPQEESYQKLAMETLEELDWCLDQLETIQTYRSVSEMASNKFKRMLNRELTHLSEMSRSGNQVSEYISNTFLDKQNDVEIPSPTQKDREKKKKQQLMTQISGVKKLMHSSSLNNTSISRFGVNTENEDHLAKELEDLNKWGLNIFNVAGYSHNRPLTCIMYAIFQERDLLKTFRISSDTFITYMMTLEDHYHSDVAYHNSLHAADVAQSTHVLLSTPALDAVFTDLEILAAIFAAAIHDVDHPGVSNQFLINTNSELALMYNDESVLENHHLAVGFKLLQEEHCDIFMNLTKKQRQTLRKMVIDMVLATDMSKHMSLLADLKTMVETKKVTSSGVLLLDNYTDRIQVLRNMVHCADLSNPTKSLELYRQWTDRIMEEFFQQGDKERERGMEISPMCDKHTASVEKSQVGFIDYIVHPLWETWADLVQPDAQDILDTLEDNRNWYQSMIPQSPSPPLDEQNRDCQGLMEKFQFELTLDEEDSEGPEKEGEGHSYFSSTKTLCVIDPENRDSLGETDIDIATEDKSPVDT
Sequence of Cytochrome P450 3A4 (Homo sapiens) (P08684 whole entry, looked up): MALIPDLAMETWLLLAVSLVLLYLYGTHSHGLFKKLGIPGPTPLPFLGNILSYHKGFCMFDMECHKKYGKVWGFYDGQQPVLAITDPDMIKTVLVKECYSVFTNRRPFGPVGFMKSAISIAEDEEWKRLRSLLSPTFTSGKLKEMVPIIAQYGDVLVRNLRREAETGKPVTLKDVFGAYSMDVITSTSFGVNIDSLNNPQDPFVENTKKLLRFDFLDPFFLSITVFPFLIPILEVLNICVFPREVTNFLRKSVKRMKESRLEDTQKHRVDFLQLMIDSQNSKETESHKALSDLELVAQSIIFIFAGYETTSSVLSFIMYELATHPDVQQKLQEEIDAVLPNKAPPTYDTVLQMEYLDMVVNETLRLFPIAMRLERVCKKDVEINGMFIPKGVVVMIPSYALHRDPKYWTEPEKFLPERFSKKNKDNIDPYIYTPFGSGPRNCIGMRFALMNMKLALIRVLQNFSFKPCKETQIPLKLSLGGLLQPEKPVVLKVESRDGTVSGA
Sequence of Cytochrome P450 2C19 (Homo sapiens) (P33261 whole entry, looked up): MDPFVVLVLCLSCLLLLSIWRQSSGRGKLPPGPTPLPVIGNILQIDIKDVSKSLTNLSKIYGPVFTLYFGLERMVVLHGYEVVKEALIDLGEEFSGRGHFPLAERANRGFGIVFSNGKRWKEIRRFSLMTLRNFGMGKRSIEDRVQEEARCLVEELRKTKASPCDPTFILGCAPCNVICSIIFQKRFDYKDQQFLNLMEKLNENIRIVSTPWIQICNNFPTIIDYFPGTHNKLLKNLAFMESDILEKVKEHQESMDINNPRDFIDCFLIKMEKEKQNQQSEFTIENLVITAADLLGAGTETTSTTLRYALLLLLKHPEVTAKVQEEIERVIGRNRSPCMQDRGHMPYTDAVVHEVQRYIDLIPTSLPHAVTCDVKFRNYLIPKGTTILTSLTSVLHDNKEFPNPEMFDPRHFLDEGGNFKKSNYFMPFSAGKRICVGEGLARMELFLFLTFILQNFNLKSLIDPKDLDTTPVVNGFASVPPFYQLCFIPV
Sequence of Glucocorticoid receptor (Homo sapiens) (P04150 whole entry, looked up, the tested form may be a part): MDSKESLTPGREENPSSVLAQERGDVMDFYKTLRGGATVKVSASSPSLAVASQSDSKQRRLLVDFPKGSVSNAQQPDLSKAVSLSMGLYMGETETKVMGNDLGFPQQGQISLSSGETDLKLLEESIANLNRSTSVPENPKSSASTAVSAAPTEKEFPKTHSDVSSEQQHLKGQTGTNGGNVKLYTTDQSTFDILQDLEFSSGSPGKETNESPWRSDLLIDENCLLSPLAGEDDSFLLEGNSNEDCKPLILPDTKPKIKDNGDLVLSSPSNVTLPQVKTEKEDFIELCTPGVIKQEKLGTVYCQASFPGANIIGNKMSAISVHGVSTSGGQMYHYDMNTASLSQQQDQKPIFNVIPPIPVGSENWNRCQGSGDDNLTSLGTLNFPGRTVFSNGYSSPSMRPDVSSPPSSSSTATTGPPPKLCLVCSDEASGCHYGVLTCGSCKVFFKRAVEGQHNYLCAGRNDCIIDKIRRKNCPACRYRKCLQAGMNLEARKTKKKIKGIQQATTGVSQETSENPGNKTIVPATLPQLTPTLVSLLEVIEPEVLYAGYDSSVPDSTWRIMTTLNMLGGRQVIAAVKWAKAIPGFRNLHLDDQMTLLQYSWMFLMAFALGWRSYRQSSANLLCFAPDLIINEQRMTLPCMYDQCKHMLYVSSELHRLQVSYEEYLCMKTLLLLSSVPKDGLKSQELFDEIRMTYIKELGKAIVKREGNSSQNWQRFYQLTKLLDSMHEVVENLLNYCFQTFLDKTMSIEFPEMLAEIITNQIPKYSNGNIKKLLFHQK
Sequence of DNA dC->dU-editing enzyme APOBEC-3G (Homo sapiens) (Q9HC16 whole entry, looked up): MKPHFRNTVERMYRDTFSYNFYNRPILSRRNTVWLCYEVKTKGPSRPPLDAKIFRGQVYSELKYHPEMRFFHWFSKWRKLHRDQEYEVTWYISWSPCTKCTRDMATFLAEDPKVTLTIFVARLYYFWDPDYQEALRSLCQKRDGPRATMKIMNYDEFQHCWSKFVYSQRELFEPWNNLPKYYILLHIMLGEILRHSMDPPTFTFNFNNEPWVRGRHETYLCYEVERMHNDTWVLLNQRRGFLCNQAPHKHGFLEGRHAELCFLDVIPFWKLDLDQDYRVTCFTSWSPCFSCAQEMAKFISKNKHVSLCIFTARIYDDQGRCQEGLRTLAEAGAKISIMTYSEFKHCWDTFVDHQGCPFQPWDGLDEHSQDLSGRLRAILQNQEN
Sequence of Cytochrome P450 1A2 (Homo sapiens) (P05177 whole entry, looked up): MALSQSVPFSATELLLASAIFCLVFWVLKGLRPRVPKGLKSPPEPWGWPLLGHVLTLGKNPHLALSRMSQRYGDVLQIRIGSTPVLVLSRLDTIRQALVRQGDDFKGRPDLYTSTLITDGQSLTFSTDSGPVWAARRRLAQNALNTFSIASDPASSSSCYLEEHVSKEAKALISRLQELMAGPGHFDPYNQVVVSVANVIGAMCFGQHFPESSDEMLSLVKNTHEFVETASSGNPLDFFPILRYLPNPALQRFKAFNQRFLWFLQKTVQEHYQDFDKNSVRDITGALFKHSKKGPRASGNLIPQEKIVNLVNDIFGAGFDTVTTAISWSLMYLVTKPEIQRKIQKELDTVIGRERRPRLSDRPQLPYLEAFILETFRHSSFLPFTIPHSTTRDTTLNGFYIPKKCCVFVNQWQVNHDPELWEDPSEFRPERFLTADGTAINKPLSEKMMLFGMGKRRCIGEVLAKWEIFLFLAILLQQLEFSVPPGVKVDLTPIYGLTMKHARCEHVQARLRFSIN
Sequence of Ubiquitin carboxyl-terminal hydrolase 1 (Homo sapiens) (O94782 whole entry, looked up): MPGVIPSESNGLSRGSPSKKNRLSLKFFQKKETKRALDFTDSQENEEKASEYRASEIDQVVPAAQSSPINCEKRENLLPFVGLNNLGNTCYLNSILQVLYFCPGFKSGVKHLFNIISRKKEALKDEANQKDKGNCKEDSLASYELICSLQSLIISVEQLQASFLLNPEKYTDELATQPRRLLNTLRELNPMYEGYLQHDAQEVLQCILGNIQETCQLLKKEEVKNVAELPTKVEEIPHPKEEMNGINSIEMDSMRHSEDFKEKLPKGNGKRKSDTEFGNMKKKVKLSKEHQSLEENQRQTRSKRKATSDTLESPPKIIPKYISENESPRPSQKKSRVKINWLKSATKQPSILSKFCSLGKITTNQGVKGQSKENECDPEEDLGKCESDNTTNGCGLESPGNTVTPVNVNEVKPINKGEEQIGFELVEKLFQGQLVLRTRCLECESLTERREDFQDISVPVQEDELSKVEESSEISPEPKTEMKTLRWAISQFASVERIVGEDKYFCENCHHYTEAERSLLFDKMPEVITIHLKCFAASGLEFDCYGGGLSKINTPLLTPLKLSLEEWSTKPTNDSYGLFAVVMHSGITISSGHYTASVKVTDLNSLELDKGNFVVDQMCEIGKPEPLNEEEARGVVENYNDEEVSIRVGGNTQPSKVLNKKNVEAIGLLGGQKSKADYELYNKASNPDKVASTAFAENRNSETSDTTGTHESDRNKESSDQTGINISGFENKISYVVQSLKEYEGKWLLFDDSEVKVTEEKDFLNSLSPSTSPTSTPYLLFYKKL
Sequence of Alpha-galactosidase A (Homo sapiens) (P06280 whole entry, looked up): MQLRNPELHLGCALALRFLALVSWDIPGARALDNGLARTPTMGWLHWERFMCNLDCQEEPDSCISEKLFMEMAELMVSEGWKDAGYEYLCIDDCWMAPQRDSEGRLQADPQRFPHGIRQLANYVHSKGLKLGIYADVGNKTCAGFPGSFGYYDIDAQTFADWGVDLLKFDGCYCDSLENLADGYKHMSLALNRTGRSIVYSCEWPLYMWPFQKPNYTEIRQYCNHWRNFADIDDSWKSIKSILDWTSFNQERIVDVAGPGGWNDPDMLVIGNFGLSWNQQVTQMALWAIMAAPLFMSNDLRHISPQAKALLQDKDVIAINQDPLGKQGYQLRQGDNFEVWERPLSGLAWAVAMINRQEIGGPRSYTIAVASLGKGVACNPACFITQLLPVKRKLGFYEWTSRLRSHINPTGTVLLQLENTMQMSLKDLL
Sequence of Guanine nucleotide-binding protein G(i) subunit alpha-1 (Homo sapiens) (P63096 whole entry, looked up): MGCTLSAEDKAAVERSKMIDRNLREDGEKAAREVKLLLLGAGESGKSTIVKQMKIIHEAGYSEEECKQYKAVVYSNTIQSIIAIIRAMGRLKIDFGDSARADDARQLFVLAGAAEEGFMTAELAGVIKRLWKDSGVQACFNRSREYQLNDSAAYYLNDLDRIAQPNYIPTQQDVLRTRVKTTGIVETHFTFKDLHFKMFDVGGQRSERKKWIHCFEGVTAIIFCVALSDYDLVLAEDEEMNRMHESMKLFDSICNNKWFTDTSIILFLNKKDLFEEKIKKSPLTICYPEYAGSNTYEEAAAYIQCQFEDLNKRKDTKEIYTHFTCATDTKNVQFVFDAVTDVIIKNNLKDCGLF

Fc1ccc(C(c2ccc(F)cc2)N2CCN(C/C=C\c3ccccc3)CC2)cc1
-22.1%: max response ([15]; measured here: lipid channel max response)
active: Potency [2] 15.8 µM
inactive: activity change, negative = inhibition ([1]; at 17.2 µM (top of the series)) -7.16% | activity change, negative = inhibition ([1]; at 38 µM (top of the series)) 2.24% | activity, negative = inhibition ([3]; at 17.2 µM (top of the series)) 10.1% | activity, negative = inhibition ([3]; at 38 µM (top of the series)) -6.11% | Potency [4] > 46 µM and > 20.6 µM | Potency [5] > 46 µM and > 20.6 µM | Potency [6] | Potency [7] | outcome [8] | Potency [9] | Potency [10] | Potency [11] | outcome [12] | outcome [13] | outcome [14] | activity change, negative = inhibition ([15]; at 25.7 µM (top of the series)) -8.39% | Potency [16]
-13.5%: max response ([15]; measured here: cell count channel max response)

CC1OC(OC2C(CO)OC(OC3C(CO)OC(O)C(O)C3O)C(O)C2O)C(O)C(O)C1NC1C=C(CO)C(O)C(O)C1O (centres undefined)
inactive: Potency [9] | outcome [17] | outcome [18] | Potency [19] | Potency [16] | Potency [20]

c1ccc(CN2CCC3(CCc4ccccc43)CC2)cc1
inactive: Potency [4] > 46 µM | Potency [5] > 46 µM | Potency [21] | Potency [16] | Potency [20]

CCOC(=O)C1CSC(Cc2ccc(OCc3ccc([N+](=O)[O-])cc3)cc2)N1 (centres undefined)
active: Potency [9] 15.8 µM
inactive: Potency [22] | Potency [16] | Potency [20]

CC(C)(C)c1cc(O)c(C(C)(C)C)cc1O
inactive: Potency [4] > 46 µM | Potency [5] > 46 µM | Potency [21] | Potency [16] | Potency [20]

C[C@H](CCC(=O)O)[C@H]1CCC2C3CC[C@@H]4C[C@H](O)CC[C@]4(C)C3CC[C@@]21C (some centres undefined)
97.2%: parasite growth remaining, % of DMSO control (lower = more inhibition) [23]
98.2%: growth, % of control [24]
inactive: Potency [16] | Potency [20]
